Screens as filed in PubChem BioAssay.
Rows were chosen to be rich in hits. Some 18% of all compounds tested hit in one or more screens of this group.
TDP1 inh = TDP1 (human) enzyme inhibition | AID 485290 | recombinant TDP1, AlphaScreen DNA substrate cleavage | Potency, µM (top dose mostly 130 µM), inactives show at the top dose activity change, negative = inhibition, actives largely listed as inhibitors | 0.28% of 350,000 active; also: potency is read from the fitted curve at half-maximal effect; % is scaled to controls: 0 for no effect and ±100 for the full control effect; nearly all actives have a fitted effect of over 40% in size
Target sequence (Q9NUW8 whole entry, looked up): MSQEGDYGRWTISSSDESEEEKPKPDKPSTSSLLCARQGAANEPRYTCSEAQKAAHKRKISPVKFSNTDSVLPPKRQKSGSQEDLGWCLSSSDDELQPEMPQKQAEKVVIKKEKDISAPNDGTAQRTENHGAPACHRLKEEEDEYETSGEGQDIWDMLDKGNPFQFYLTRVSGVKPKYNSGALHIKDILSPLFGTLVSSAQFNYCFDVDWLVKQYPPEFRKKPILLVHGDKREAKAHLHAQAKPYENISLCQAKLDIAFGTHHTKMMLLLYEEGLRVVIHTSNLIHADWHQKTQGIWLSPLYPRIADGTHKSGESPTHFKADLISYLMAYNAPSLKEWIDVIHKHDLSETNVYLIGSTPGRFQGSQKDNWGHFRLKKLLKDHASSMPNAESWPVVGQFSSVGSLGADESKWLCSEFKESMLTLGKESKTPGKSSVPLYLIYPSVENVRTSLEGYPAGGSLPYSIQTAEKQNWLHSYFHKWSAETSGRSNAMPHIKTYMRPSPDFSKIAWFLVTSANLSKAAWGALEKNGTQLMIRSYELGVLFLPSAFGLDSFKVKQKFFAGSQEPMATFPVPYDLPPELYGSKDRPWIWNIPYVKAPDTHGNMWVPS
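Here, a 5' biotin and 3' phosphotyrosine-FITC DNA oligonucleotide reports Tdp1 activity: intact substrate bridges AlphaScreen beads, while cleavage leaves a 3' phosphate and drops signal. All incubations at room temperature.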
TDP1 cell CPT = growth inhibition of DT40 Tdp1-/-;hTDP1 cells with camptothecin (screen for TDP1 inhibitors); chicken DT40 Tdp1-/-;hTDP1 cells + 20 nM CPT, ATP luminescence, 48 h; Potency, µM (top dose mostly 46.2 µM), for the others: at the top dose activity change, negative = growth inhibition, hits mostly inhibitors; 12% of 420,000 active; AID 686979; also: potency is read from the fitted curve at half-maximal effect; % is scaled to controls: 0 for no effect and ±100 for the full control effect; nearly all actives have a fitted effect of over 55% in size
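Chicken DT40 Tdp1-/- cells complemented with human TDP1, 400 cells/well, exposed to compounds plus 20 nM camptothecin for at least 48 h at 37 C; viability read as ATP content by CellTiter-Glo luminescence.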
HepG2 tox = HepG2 cytotoxicity, counter-screen for TGF-b inhibitors. AID 588856. 0.76% of 410,000 active. Potency, µM (titrated, usually from 46.1 µM), inactives show at the highest dose activity change, negative = cytotoxicity, usual class: cytotoxic. HepG2 CAGA-GFP viability, ATP luminescence, 18 h; also: potency is read from the fitted curve at half-maximal effect
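CellTiter-Glo luminescence gave cytotoxicity after 18 hours at 37 degrees C. The cells were HepG2 CAGA-GFP in 1% FBS DMEM, stimulated with 500 pg/mL TGF-beta after compound addition. %Activity was normalised to no-cell wells (complete cell-killing) and DMSO (no toxicity), and curves were fitted and classified.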
DT40 TDP1 no CPT = qHTS for Inhibitors of human tyrosyl-DNA phosphodiesterase 1 (TDP1): qHTS in cells in absence of CPT; DT40 Tdp1-/- hTDP1 cells, no CPT, ATP luminescence, 48 h; Potency, µM (series often up to 46.2 µM), inactives show at the top dose activity change, negative = growth inhibition, actives largely listed as inhibitors; 15% of 420,000 active; AID 686978, 2013; also: potency is read from the fitted curve at half-maximal effect; % is scaled to controls: 0 for no effect and ±100 for the full control effect; nearly all actives have a fitted effect of over 55% in size
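Camptothecin absent (DMSO only). Human TDP1-complemented DT40 knockout cells, 400 cells/well, 37 °C for minimum 48 hr; ATP measured via CellTiter-Glo, 30 min dark incubation, luminescence.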
IL1B secr inh = inhibitors of inflammasome signaling (IL-1 beta secretion); 4.7% of 360,000 active; activity change, % at 57.5 µM; THP-1 LPS/ATP IL-1B secretion, AlphaLISA, 16 h; stronger effect = lower value; AID 743279; in the data active = activity change below about -50%; inconclusive = mostly about -30% to -49%; also: % is scaled to controls: 0 for no effect and ±100 for the full control effect
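Secreted IL-1B measured by AlphaLISA bead assay after 16 h compound exposure of THP-1 cells; compounds (final up to 57.5 uM) added 1 h before LPS (250 ng/mL) and ATP (1.25 mM) stimulation; lower signal means less secretion.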
TGFb SMAD3 inh = TGF-b pathway inhibition | HepG2 CAGA-GFP TGF-b/SMAD3 reporter, GFP fluorescence, 18 h; TGF-beta stimulated, 500 pg/mL final | Potency, µM (titrated, usually from 46.1 µM), inactives show top-dose activity, negative = inhibition, hits mostly inhibitors | 1.2% of 410,000 active; also: potency is read from the fitted curve at half-maximal effect; % is scaled to controls: 0 for no effect and ±100 for the full control effect; nearly all actives have a fitted effect of over 65% in size
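Inhibition was scored as loss of TGF-beta-induced (500 pg/mL final, 18 hours, 37 degrees C) GFP in HEPG2 cells carrying a CAGA-GFP reporter, in DMEM with 1% FBS. Well GFP was summed per cell; Activity was normalised to unstimulated and stimulated DMSO wells, then concentration-response fitting.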
The depositor's hits bear a star; [ ] = dose if it differs, or a comment. Unless noted, calls follow the shape of the dose curve; as a rule, active = well fitted curve in the direction sought with a large enough effect; inconclusive = small, poorly fitted or top-dose-only effect, or another doubt; inactive = no such curve, though single readings can be large; an effect the other way counts as inactive or inconclusive.

CCOC(=O)c1cnc(-n2nc(C)cc2C)nc1Nc1ccc(O)cc1 was read as TDP1 inh 0.0%, TDP1 cell CPT 2.31µM*, HepG2 tox 0.7%, DT40 TDP1 no CPT 2.91µM*, IL1B secr inh 0.0 and TGFb SMAD3 inh -13.3%.
Screening Cc1ccsc1/C=N/NC(=O)c1ccc2ccccc2c1 returned TDP1 inh 1.3%[56.1 µM], TDP1 cell CPT 14.6µM*, HepG2 tox -1.1%, DT40 TDP1 no CPT 18.4µM*, IL1B secr inh -8.7 and TGFb SMAD3 inh -5.5%.
`COC(=O)C[C@H]1c2cc(F)cc(F)c2S(=O)(=O)N1C1CCN(Cc2ccccc2)CC1` gave TDP1 cell CPT 9.2µM*, HepG2 tox -20.3%, DT40 TDP1 no CPT 6.51µM*, IL1B secr inh -1.1 and TGFb SMAD3 inh -19.0%.
Cc1[nH]n(-c2ccccc2)c(=O)c1/C=N/NC(=O)C(C)C was read as TDP1 inh 7.7%, TDP1 cell CPT 14.6µM*, HepG2 tox -1.1%, DT40 TDP1 no CPT inconclusive, IL1B secr inh 7.0 and TGFb SMAD3 inh 11.8%.
For CC(C)N(C(=O)[C@H]1C[C@H](CC(=O)NCc2cccc(C(F)(F)F)c2)C(=O)N2CCc3c([nH]c4cc(CCC(=O)N(C)C)ccc34)[C@]12C)C(C)C the results were TDP1 inh 1.3%[56.1 µM], TDP1 cell CPT inconclusive, HepG2 tox -22.1%, DT40 TDP1 no CPT inconclusive, IL1B secr inh -66.9* and TGFb SMAD3 inh inconclusive.
For CCCNC(=O)C1(C)CCCN(Cc2ccc3c(c2)OCO3)C1 (configuration not stated) the results were TDP1 cell CPT -3.1%, HepG2 tox -4.3%, DT40 TDP1 no CPT -18.9%, IL1B secr inh 3.7 and TGFb SMAD3 inh 9.6%.
Screening COc1cccc(CNCc2ccc(OC)cc2OC)c1 returned TDP1 cell CPT inconclusive, HepG2 tox 1.4%, DT40 TDP1 no CPT inconclusive, IL1B secr inh -56.5* and TGFb SMAD3 inh -13.9%.
`O=S(=O)(c1ccc(Cl)cc1)c1snnc1-c1ccccc1` gave TDP1 inh 3.5%, TDP1 cell CPT 5.17µM*, HepG2 tox -72.7%, DT40 TDP1 no CPT 4.11µM*, IL1B secr inh -115.2* and TGFb SMAD3 inh 14.1µM*.
Screening COc1ccccc1C(C[N+](=O)[O-])c1c(N)n(C)c(=O)n(C)c1=O (configuration not stated) returned TDP1 inh -3.9%, TDP1 cell CPT 3.66µM*, HepG2 tox 10µM*, DT40 TDP1 no CPT 2.31µM*, IL1B secr inh -57.8* and TGFb SMAD3 inh 7.08µM*.
Screening Cc1ccc(NCc2ccccc2O)cc1 returned TDP1 inh 7.8%, TDP1 cell CPT inconclusive, HepG2 tox 1.0%, DT40 TDP1 no CPT -27.2%, IL1B secr inh -17.0 and TGFb SMAD3 inh -9.2%.
`Nc1ncn(C(=S)Nc2ccccc2)n1` gave TDP1 cell CPT 1.16µM*, HepG2 tox -46.6%, DT40 TDP1 no CPT 1.3µM*, IL1B secr inh inconclusive and TGFb SMAD3 inh 8.91µM*.
Screening CC(=O)N1c2c(cc(Br)cc2S(=O)(=O)N2CCOCC2)CC1C (configuration not stated) returned TDP1 inh 2.1%, TDP1 cell CPT -3.6%, HepG2 tox 0.0%, DT40 TDP1 no CPT -12.0%, IL1B secr inh -4.5 and TGFb SMAD3 inh 12.9%.
COc1ccc(Cn2c(C(C)C)nc3sc4ccccc4c(=O)c3c2=O)cc1 was read as TDP1 inh 0.0%, TDP1 cell CPT inconclusive, HepG2 tox -12.5%, DT40 TDP1 no CPT 11.6µM*, IL1B secr inh inconclusive and TGFb SMAD3 inh -0.1%.
